PubChem BioAssay (NCI)
This is part of a sample that, as a whole, favours compounds with a hit. Of some 79,000 tested, about 15% had one in any assay. Rule as the data show it: active = growth inhibition above about 70%; inactive = the rest.

Columns and labels:
[1] = NCI Yeast Anticancer Drug Screen. Data for the rad50 strain (AID 155);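 also: 0% = growth of vehicle-only cultures of the same strain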; conditions: S. cerevisiae rad50 strain growth inhibition; at 50.0 µM; hits give high values
How it was run: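 Compounds were tested on a yeast strain with an engineered DNA damage repair alteration; the reported value is growth inhibition normalised to vehicle treatment.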

[2] = NCI Yeast Anticancer Drug Screen. Data for the mec2-1 strain (AID 157); conditions: S. cerevisiae mec2-1 strain, at 50.0 µM, hits give high values
How it was run: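 Growth inhibition is read against vehicle-treated controls after compound exposure of the mec2-1 yeast strain, which is defective in DNA damage repair or cell cycle control.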

[3] = NCI Yeast Anticancer Drug Screen. Data for the sgs1 mgt1 strain (AID 161);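 also: 0% = growth of cultures given vehicle only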; conditions: S. cerevisiae sgs1 mgt1 strain, at 50.0 µM, hits give high values
How it was run: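 Growth of a repair-deficient yeast mutant was monitored after compound treatment and expressed as inhibition relative to vehicle-treated cultures.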

[4] = NCI Yeast Anticancer Drug Screen. Data for the cln2 rad14 strain (AID 165);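 also: 0% = growth equal to vehicle treated cultures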; conditions: S. cerevisiae cln2 rad14 strain, at 50.0 µM, hits give high values
How it was run: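 Growth inhibition, relative to vehicle-treated controls, is the read-out. The test organism is a yeast strain with defined genetic alterations, cln2 rad14.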

[5] = NCI Yeast Anticancer Drug Screen. Data for the bub3 strain (AID 167); conditions: S. cerevisiae bub3 mutant strain, at 50.0 µM, hits give high values
How it was run: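 Growth of a checkpoint-deficient yeast mutant is measured after compound exposure. Values represent inhibition relative to vehicle.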

[6] = NCI Yeast Anticancer Drug Screen. Data for the mlh1 rad18 strain (AID 175); conditions: S. cerevisiae mlh1 rad18 strain growth inhibition; at 50.0 µM; hits give high values
How it was run: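 Cells of a genetically altered yeast strain, deficient in DNA damage repair, were treated with compound. Their growth was then compared with that of vehicle-treated cultures to give inhibition.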

Measured: growth inhibition

CCOP(=O)(OCC)/C(C#N)=C/c1cccc(OC)c1
inactive: [1] 57.5% | [2] 46.7% | [3] 45.6% | [4] 16.9% | [5] 30.8% | [6] 63%

O=P(O)(O)c1ccccc1
inactive: [1] -10.4% | [2] -3.85% | [3] 8.85% | [4] -18.9% | [5] 2.6% | [6] 4.65%

CCCCCC[n+]1noc(N)c1-c1ccc(-c2c(N)on[n+]2CCCCCC)cc1
inactive: [1] 17.6% | [2] -1.35% | [3] 26.1% | [4] 21.8% | [5] 16.2% | [6] 18.5%

O=c1[nH]c(=O)[nH]c(=O)[nH]1
inactive: [1] 25.6% | [2] -16.1% | [3] -12.9% | [4] -42.8% | [5] 1.1% | [6] 27.6%

O=C1NC(=O)C(Cc2cccc(Cl)c2)C(=O)N1
inactive: [1] 15.1% | [2] -6.9% | [3] -15.8% | [4] -8.05% | [5] 0.55% | [6] -36%

CC(Br)C(N)=O (stereo not given)
inactive: [1] -14.4% | [2] -17.8% | [3] -14.1% | [4] -20.4% | [5] -4.9% | [6] -13.8%

CC1CC(C)OP(Oc2ccccc2)O1 (stereo not given)
inactive: [1] -24.6% | [2] 4.05% | [3] -21.8% | [4] -15.7% | [5] -7.15% | [6] -10.5%

c1ccc2c(c1)c1ccccc1c1n[se]nc21
inactive: [1] -4.7% | [2] -1.5% | [3] 2.75% | [4] -6.25% | [5] 7.55% | [6] 11.9%

[Se]=P(NC1CCCCC1)(NC1CCCCC1)NC1CCCCC1
inactive: [1] 14.5% | [2] -0.9% | [3] 2% | [4] 5.1% | [5] 3.25% | [6] 17.9%

COc1ccc2[nH]cc(/C=C\[N+](=O)[O-])c2c1
inactive: [1] 6% | [2] -10.1% | [3] 32.4% | [4] 2.2% | [5] 7.65% | [6] 13.8%

COc1ccc(C)cc1C(=O)C[n+]1ccc2ccccc2c1
inactive: [1] -10.4% | [2] -0.8% | [3] -25.1% | [4] -21.4% | [5] -6.5% | [6] 0.15%

O=c1[nH]cc(N=Cc2ccccc2F)c(=O)[nH]1.[Cl][Pt][Cl]
inactive: [1] 20.6% | [2] 6.15% | [3] 24.7% | [4] 26.9% | [5] -0.2% | [6] 8.95%

Cc1ccc(S(N)(=O)=O)cc1
inactive: [1] 22% | [2] -5.05% | [3] 5.8% | [4] -8.25% | [5] 12.8% | [6] 18.8%

O=S(=O)(F)c1cccc(Cl)c1C[P+](c1ccccc1)(c1ccccc1)c1ccccc1
inactive: [1] 25.5% | [2] 3% | [3] 13.7% | [4] 12.7% | [5] 25.5% | [6] 41.4%

CC1OC(=O)C(C(C)C)NC(=O)C(C(C)C)OC(=O)C(C(C)C)NC(=O)C(C)OC(=O)C(C(C)C)NC(=O)C(C(C)C)OC(=O)C(C(C)C)NC(=O)C(C)OC(=O)C(C(C)C)NC(=O)C(C(C)C)OC(=O)C(C(C)C)NC1=O (stereo not given)
inactive: [1] 31.9% | [2] 38.8% | [3] 45.9% | [4] 25.1% | [5] 16.8% | [6] 42.5%

O=P(Nc1ccc2ccccc2c1)(Nc1ccc2ccccc2c1)N(CCCl)CCCl
inactive: [1] -4.3% | [2] -3.5% | [3] 4.7% | [4] 4.2% | [5] -12.3% | [6] -12.8%

CC(=O)Nc1cc([As](C)(=O)O)ccc1O
inactive: [1] -10.3% | [2] 1.75% | [3] 1.95% | [4] -41.5% | [5] -9.65% | [6] -1.85%

S=C(N=Nc1ccccc1)NNc1ccccc1.[Cu+2]
inactive: [1] -17.4% | [2] -28.8% | [3] -30% | [4] 1.8% | [5] 5.75% | [6] -15.2%

CN(C(=O)CCl)c1ccccc1
inactive: [1] 15.3% | [2] 13.7% | [3] 8.5% | [4] 11.2% | [5] 9.75% | [6] 26.9%

CC(=O)[C-](Br)C(C)=O.CC(=O)[C-](Br)C(C)=O.CC(=O)[C-](Br)C(C)=O.[Ru+3]
inactive: [1] 1.05% | [2] 1% | [3] -15.9% | [4] -15.1% | [5] 17.8% | [6] 14.5%
